TDP1 cell noCPT: qHTS for Inhibitors of human tyrosyl-DNA phosphodiesterase 1 (TDP1): qHTS in cells in absence of CPT. DT40 Tdp1-/- hTDP1 cells, no CPT, ATP luminescence, 48 h. Potency, µM (titrated, usually from 46.2 µM), hits mostly inhibitors. actives 15% (n = 420,000). AID 686978, 2013; further: nearly all actives have a fitted effect of over 55% in size
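Growth kinetics read by CellTiter-Glo luminescence after ≥48 hr at 37 °C. Cells: DT40 Tdp1-/- stably carrying human TDP1, 400 per well, compound exposure in the absence of CPT (DMSO vehicle).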
MCF10A rereplic: A quantitative high throughput screen for small molecules that induce DNA re-replication in MCF 10a normal breast cells | MCF 10A DNA re-replication, Hoechst nuclear intensity, 48 h | Potency, µM (doses to about 46.1 µM), actives largely listed as activators | actives 2.9% (n = 350,000) | AID 624296, 2012; further: nearly all actives have a fitted effect of over 50% in size
BCR signal inh: qHTS Assay to Find Inhibitors of Chronic Active B-Cell Receptor Signaling; Potency, µM (top dose mostly 46.1 µM), usual class: inhibitors; ABC-DLBCL IkBa-CBG/CBR reporter, luminescence ratio, 4 h; actives 0.05% (n = 340,000); active means well fitted inhibition curve with a large enough effect in the signal ratio, with a control signal flat, not every such curve was filed as active; inconclusive means small, poorly fitted or top-dose-only effect, or effect the other way, or a change in a side signal; the % refers to the signal ratio
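TMD8 ABC-DLBCL cells carrying doxycycline-inducible green luciferase fused to IkappaBalpha plus unfused red luciferase were exposed to compounds (up to 46 uM) for 4 hrs at 37C. Activity came from the overlap-corrected green/red luminescence ratio.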
DT40 TDP1 CPT: qHTS for Inhibitors of human tyrosyl-DNA phosphodiesterase 1 (TDP1): qHTS in cells in presence of CPT; chicken DT40 Tdp1-/-;hTDP1 cells + 20 nM CPT, ATP luminescence, 48 h; Potency, µM (titrated, usually from 46.2 µM), hits mostly inhibitors; actives 12% (n = 420,000); AID 686979, 2013; further: nearly all actives have a fitted effect of over 55% in size
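Chicken DT40 Tdp1-/- cells stably complemented with human TDP1 were seeded at 400 cells/well in medium containing 20 nM camptothecin, exposed to pin-transferred compounds, and grown at 37 °C for at least 48 hr. Viability was read as ATP luminescence.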
IL-1B inflam inh: qHTS for Inhibitors of Inflammasome Signaling: IL-1-beta AlphaLISA Primary Screen | THP-1 LPS/ATP IL-1B secretion, AlphaLISA, 16 h; active compounds read low | activity change, % at 57.5 µM | actives 4.7% (n = 360,000) | AID 743279, 2014; in the data active means activity change below about -50%; inconclusive means mostly about -30% to -49%
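Secreted IL-1B measured by AlphaLISA bead assay after 16 h compound exposure of THP-1 cells; compounds (final up to 57.5 uM) added 1 h before LPS (250 ng/mL) and ATP (1.25 mM) stimulation; lower signal means less secretion.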
SW480 rerep: A quantitative high throughput screen for small molecules that induce DNA re-replication in SW480 colon adenocarcinoma cells | SW480 DNA re-replication, Hoechst DNA content imaging, 48 h | Potency, µM (series often up to 46.1 µM), actives largely listed as activators | actives 1.8% (n = 340,000) | AID 624297, 2012; further: nearly all actives have a fitted effect of over 55% in size
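SW480 cells exposed to compounds for 48 hr at 37 C, 5% CO2, then Hoechst-stained 40 min. Nuclear DNA content imaged by fluorescence scanning (405 nm excitation, 500-530 nm emission); re-replication scored as increased high-intensity nuclei.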
Hits are given with their value; i = inactive; ? = inconclusive; nt = no result shown; [ ] = remark or other dose. An excerpt weighted towards active compounds, which were near 19% of everything screened. Unless noted, the call rests on the fitted dose curve; in most records, active means well fitted curve in the direction sought with a large enough effect; inconclusive means small, poorly fitted or top-dose-only effect, or another doubt; inactive means no such curve, though single readings can be large; an effect the other way counts as inactive or inconclusive.

SMILES | TDP1 cell noCPT | MCF10A rereplic | BCR signal inh | DT40 TDP1 CPT | IL-1B inflam inh | SW480 rerep
O=C(N/N=C/c1ccc[nH]1)c1cc(-c2ccc(Cl)cc2)nc2ccccc12 | 9.2µM | ? | ? | ? | i | ?
CCCS(=O)(=O)N1CCC(C(=O)NCCN(CC)c2ccccc2)CC1 | ? | i | i | i | i | i
COc1ccc(Nc2nccc(N(C)C)c2C#N)cc1 | i | i | i | i | i | i
Cc1nn(C)c(C)c1S(=O)(=O)N1CCCC(C(=O)N2CCN(c3ccc(Cl)cc3)CC2)C1 (configuration not stated) | 6.51µM | i | ? | 11.6µM | i | i
COc1ccccc1CNC(=O)C(=O)NCC(c1cccnc1)N1CCN(c2ccc(F)cc2)CC1 (configuration not stated) | 13µM | nt | nt | 12µM | nt | nt
CCOC(=O)COc1cc(Br)c(/C=N/Nc2ccccc2)cc1OC | i | ? | ? | i | -93 | i
COc1ccc(CCNC(=O)c2cc(-c3ccc(C)c(C)c3)nc3ccccc23)cc1OC | i | nt | ? | 10.3µM | nt | nt
CN(C)c1ccc(C(CNC(=O)c2ccco2)N2CCCC2)cc1 (configuration not stated) | i | i | i | i | i | i
COc1ccc(Cl)cc1CC1(C)C(=O)Nc2ccc(-c3ccccc3OC)cc21 (configuration not stated) | 12µM | nt | nt | 21µM | i | nt
CCOc1ccc(OCCSc2nc3ccccc3[nH]2)cc1 | 21µM | i | i | 16µM | ? | i
Cc1ccc(NCCC(=O)c2ccccc2)cc1Cl | 15µM | i | i | 10µM | i | i
CC1(CCc2ccccc2)NC(=O)NC1=O (configuration not stated) | i | i | nt | i | i | i
O=C(NNC(=O)c1cc2cc3ccccc3nc2s1)c1cccc(C(F)(F)F)c1 | i | ? | i | i | i | i
Cc1cc(-c2n[nH]c(=S)n2/N=C/C(Cl)=C/c2ccccc2)n[nH]1 | 13µM | 4.6µM | ? | 15µM | -97 | ?
CCCCCNc1nc(N2CCCC2)c2c(c1C#N)CCN(C)C2 | 23µM | 11µM | i | 23µM | -51 | ?
O=C(c1ccc2c(c1)N(Cc1ccccc1F)C(=O)c1ccccc1S2(=O)=O)N1CCCC1 | 23.1µM | i | i | ? | i | i
NC(=O)c1c(NC(=O)CS(=O)(=O)c2ccc(Cl)cc2)sc2c1CCCCC2 | 16µM | nt | i | 23µM | nt | nt
N#Cc1cccc(NC(=O)c2cc(C3CCCCN3C(=O)c3cccs3)on2)c1 (configuration not stated) | ? | nt | nt | ? | i | nt
CC(=O)N1CC(=O)N(c2ccccc2)C1=O | i | i | ? | i | i | i
CCCCN(C=O)c1c(CC)nc2ccc(C(=O)N3CCN(c4ccccc4)CC3)cn12 | ? | nt | nt | ? | i | nt
CCC(C)(C)C(=O)OC1CC(C)C=C2C=CC(C)C(CCC3CC(O)CC(=O)O3)C21 (configuration not stated) | 20.6µM | nt | nt | 25.9µM | nt | nt
Cc1ccc2c(C)c(C(=O)N3CCN(Cc4ccc5c(c4)OCO5)CC3)oc2c1C | ? | i | i | ? | -77.5 | i
CCCCCCN1CCN(C2CN(Cc3ccc(C)cc3)S(=O)(=O)C2)CC1 (configuration not stated) | ? | nt | nt | 23.1µM | i | nt
CN1CCN(C(=O)c2cc3c(c(-c4cccc(-c5cc6ccccc6o5)c4)n2)[C@H](CCO)N(S(=O)C(C)(C)C)C3)CC1 (some centres not stated) | ? | nt | nt | ? | i | nt
CCCOc1ncnc2c1[nH]c1ccccc12 | 21µM | ? | i | 23µM | i | i
SMILES | TDP1 cell noCPT | MCF10A rereplic | BCR signal inh | DT40 TDP1 CPT | IL-1B inflam inh | SW480 rerep
CCOC(=O)C(C)NC(=O)CCc1nnc2ccc(N3CCC(C)CC3)nn12 (configuration not stated) | ? | 26µM | i | ? | -97 | i
Cc1nn(C)c2c1c(C(F)(F)F)cc(=O)n2CC(=O)NCc1ccc(OC(C)C)cc1 | ? | nt | nt | i | nt | nt
CCCSc1ncc(Cl)c(C(=O)Nc2ccc(S(=O)(=O)Nc3ncccn3)cc2)n1 | i | i | i | i | i | i
Cc1ccccc1-c1cc2nc(Oc3cccc4ccccc34)n(C)c(=O)c2s1 | i | nt | nt | i | i | nt
CCn1nc(C)cc1C(=O)N1CCCC(C(=O)c2ccccc2SC)C1 (configuration not stated) | 18µM | i | i | 16µM | i | i
COc1ccc(OC)c(NC(=O)CN2C(=O)C(C)N(c3ccc(C)cc3)C2=O)c1 (configuration not stated) | i | i | i | i | i | ?
COc1ccc(C(CNC(=O)c2oc3ccc(OC)cc3c2C)N2CCCC2)cc1 (configuration not stated) | 16µM | i | i | 23µM | ? | ?
CCCC(=O)N1CCCC1(C)C(=O)Nc1ccc2nc(C)ccc2c1 (configuration not stated) | i | nt | nt | i | i | nt
Cc1ccccc1NC(=O)C(=O)NNC(=O)COc1ccc2ccccc2c1 | ? | i | i | ? | i | i
CN(C)S(=O)(=O)c1ccc(NC(=O)c2cc(-c3cccs3)nc3ccccc23)cc1 | 15µM | ? | ? | ? | i | i
CCOc1ccc(C(=O)NCc2ccc3c(c2)CCN3C(=O)c2ccc(C)cc2)cc1OCC | 13µM | nt | i | 12µM | nt | nt
Cc1cccc(Cn2ncc(Cl)c(Cl)c2=O)c1 | 9.2µM | 13µM | ? | 12µM | -102 | 5.8µM
Cc1ccc([C@H]2C[C@H](O)[C@@H](n3cc(C4CC4)nn3)CN2C(=O)c2cccs2)cc1 | i | nt | nt | i | i | nt
CCCCC(CC)CNC(=O)CN1C(=O)NC2(CCc3ccccc32)C1=O (configuration not stated) | ? | i | i | ? | i | i
Cc1ccc(C(=O)c2c3ccc(C(F)(F)F)cc3[n+]([O-])n2CCCC(N)=O)cc1 | i | i | i | i | i | i
Cc1cccc(OCCNC(=O)CCNS(=O)(=O)c2ccc3ccccc3c2)c1 | i | i | ? | i | i | i
O=C(CNC(=O)c1cccc(Br)c1)N/N=C/c1cc(Br)cc(Br)c1O | ? | i | i | ? | i | i
CSCCC(C(=O)Nc1c(C)cccc1C)N1CCC(Cc2ccccc2)CC1 (configuration not stated) | 18.4µM | nt | nt | 16.4µM | i | nt
C/C(=N\NC(=S)NCCc1ccccc1)c1ccc(C#N)cc1 | 13µM | ? | i | ? | i | ?
O=C(NCc1ccc(F)cc1F)[C@@H]1CCCN1C(=O)[C@@H]1CCCN1C(=O)c1ccc(Cl)cc1 | ? | nt | nt | ? | i | nt

Compound activity: PubChem, National Center for Advancing Translational Sciences (NCATS)
